From PubChem
TrxR1 inh: rat TrxR1 inhibition | O89049 | recombinant rTrxR1, NADPH fluorescence consumption, selenite substrate | Potency, µM (doses to about 114 µM), most hits filed as inhibitors | actives 1% (n = 390,000); further: nearly all actives have a fitted effect of over 65% in size
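Rat TrxR1 (90 nM in the dispensed reagent) was pre-reduced with 400 uM NADPH for 5 min at room temperature, then incubated with compound for 15 min. After 400 uM selenite was added, NADPH fluorescence (Ex 340/Em 450 nm) was followed for 8 min.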
A549 tox: A549 cytotoxicity, counter-screen for Nrf2 inhibitors | Potency, µM (top dose mostly 46 µM), usual class: inhibitors | A549 ARE-Fluc cells, CellTiter-Fluor viability, 18-24 h | AID 504648 | actives 0.16% (n = 390,000)
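A549 ARE-Fluc cells in 5% FBS OPTI-MEM, 5000 cells/well, rested 2 h then exposed to compounds in concentration-response for 18-24 h at 37 °C. Viability by CellTiter-Fluor fluorescence (Ex 405/Em 525) after 30 min; luciferase luminescence (BugLite, 15 min, RT) read afterwards.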
mIDH1 inhibitor: inhibitors of human mutant IDH1 R132H; O75874; IDH1-R132H enzyme, NADPH consumption, diaphorase/resazurin fluorescence; Potency, µM (highest dose often 76.6 µM), actives largely listed as inhibitors; actives 0.093% (n = 390,000); further: nearly all actives have a fitted effect of over 65% in size
Target sequence (O75874 whole entry R132H, stated change not applied): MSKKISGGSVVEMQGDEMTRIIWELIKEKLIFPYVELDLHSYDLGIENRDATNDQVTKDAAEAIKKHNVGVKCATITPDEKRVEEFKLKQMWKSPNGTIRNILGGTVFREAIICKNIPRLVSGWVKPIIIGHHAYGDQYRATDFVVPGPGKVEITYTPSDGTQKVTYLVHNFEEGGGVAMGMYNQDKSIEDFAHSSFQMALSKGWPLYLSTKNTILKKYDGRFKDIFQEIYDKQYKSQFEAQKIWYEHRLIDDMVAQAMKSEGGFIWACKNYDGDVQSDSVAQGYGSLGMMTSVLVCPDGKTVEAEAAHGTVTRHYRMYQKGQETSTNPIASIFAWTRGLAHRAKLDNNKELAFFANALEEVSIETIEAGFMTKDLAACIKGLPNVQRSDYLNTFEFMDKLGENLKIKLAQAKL
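IDH1-R132H (0.5 ug/mL dispensed) in pH 7.5 Tris buffer was preincubated 30 min with compound, then given a substrate mix of 0.016 mM NADPH and 2 mM alpha-KG for 80 min at room temperature; remaining NADPH was read by diaphorase/resazurin fluorescence.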
Nrf2 inh: inhibitors of Nrf2 signaling | actives 2.1% (n = 360,000) | AID 504444 | Potency, µM (highest dose often 46 µM), actives largely listed as inhibitors | A549 ARE-Fluc reporter, luciferase luminescence, 18-24 h; further: nearly all actives have a fitted effect of over 60% in size
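Concentration-response testing used A549 ARE_Fluc cells at 5000 cells/well. Following an 18-24 h compound incubation, viability was read by fluorescence (Ex 405/Em 525) and luciferase output by luminescence.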
Mito fusion act: blocks mitochondrial division or promotes mitochondrial fusion; S. cerevisiae fusion-defective mutant growth rescue, CellTiterGlo 48 h; Potency, µM (doses to about 46.1 µM), actives largely listed as activators; actives 0.23% (n = 320,000); further: nearly all actives have a fitted effect of over 45% in size
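Luminescent cell viability in 1536-well qHTS format served as the measure of rescued growth in ts fusion-mutant S. cerevisiae cultured on non-fermentable YPEG for 48 hours at 37C.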
TrxR1 substrate: substrates of rat thioredoxin reductase 1; O89049; purified TrxR1 substrate turnover, NADPH consumption readout; Potency, µM (titrated, usually from 114 µM); actives 0.01% (n = 390,000); AID 588456; further: nearly all actives have a fitted effect of over 50% in size
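Rat TrxR1, dispensed at 90 nM, was prereduced with 400 uM NADPH (final) for 5 min at ~22 deg C, then incubated with compound 15 min before 400 uM selenite. A first-read NADPH fluorescence drop versus no-compound background flagged substrates.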
IDH1 autofl: interferes with resorufin fluorescence in IDH1 counter-screen; shares compounds with mIDH1 inhibitor; AID 623980; inhibition of signal, % at 51.2 µM; Resorufin detection reagent fluorescence interference, cell-free; 750 tested, under 10 active
IDH1 WT: wild-type IDH1 (human) inhibition counterscreen. shares compounds with mIDH1 inhibitor. WT IDH1 enzyme, NADPH diaphorase/resazurin fluorescence. Potency, µM (titrated, usually from 115 µM), actives largely listed as inhibitors. actives 9% (n = 750); further: nearly all actives have a fitted effect of over 55% in size
Target sequence (O75874 whole entry, looked up): as the sequence (O75874 whole entry R132H, stated change not applied) above, with H132R counted along it
mIDH1 confirm: inhibits human mutant IDH1 enzyme in cherrypick confirmation; shares compounds with mIDH1 inhibitor; IDH1 R132H enzyme, NADPH diaphorase/resazurin fluorescence; Potency, µM (series often up to 76.6 µM), actives largely listed as inhibitors; actives 83% (n = 750); AID 624002; further: nearly all actives have a fitted effect of over 50% in size
Large screens that a line does not name were inactive (follow-up assays come after a bar, where shown). Rows were chosen to be rich in hits. Some 3.1% of all compounds tested hit in one or more screens of this group. The call rests on the fitted dose curve; in most records, active means well fitted curve in the direction sought with a large enough effect; inconclusive means small, poorly fitted or top-dose-only effect, or another doubt; inactive means no such curve, though single readings can be large; an effect the other way counts as inactive or inconclusive.

CCc1ccccc1NC(=O)c1ccc(Cn2nc(N3CCN(c4ccccc4)CC3)ccc2=O)o1	Nrf2 inh inconclusive (no result: Mito fusion act)
CCOc1cc(C2c3c(-c4ccccc4)n[nH]c3C(=O)N2c2ccc(C(=O)O)cc2)ccc1O (stereo unspecified)	TrxR1 inh inconclusive, Nrf2 inh inconclusive
COc1ccc(-c2nnc3n2N=C(c2ccc(OC)c(OC)c2)CS3)c(OC)c1	Nrf2 inh inconclusive (no result: TrxR1 inh, mIDH1 inhibitor, Mito fusion act, TrxR1 substrate)
COc1ccc(OC)c(N(C(=O)c2snc(C(N)=O)c2N)C(C(=O)NCc2ccccc2)c2ccc(O)cc2)c1 (stereo unspecified)	mIDH1 inhibitor inconclusive | IDH1 autofl inactive | IDH1 WT inactive | mIDH1 confirm 22µM
CSc1ccc(CC2C(=O)Nc3ccccc32)cc1 (stereo unspecified)	Nrf2 inh inconclusive (no result: Mito fusion act)
CCc1nn2c(=O)cc(COC(=O)c3cccc(NC(=O)c4ccccc4C)c3)nc2s1	none (no result: Nrf2 inh, Mito fusion act)
COc1ccc(C2/C=C\CN(CC3CC3)C(Cc3ccccc3)C(=O)N2Cc2ccc(F)cc2)cc1 (stereo unspecified)	Nrf2 inh inconclusive (no result: mIDH1 inhibitor, Mito fusion act)
Cc1nnc(CN(C)c2ncnc3ccc(-c4ccc5c(c4)OCO5)cc23)o1	none (no result: TrxR1 inh, mIDH1 inhibitor, Mito fusion act, TrxR1 substrate)
O=C(COc1ccccc1-c1nc(-c2ccccc2)no1)Nc1cccc([N+](=O)[O-])c1	Nrf2 inh inconclusive (no result: Mito fusion act)
CC(=O)[C@@]1(O)CC[C@H]2[C@@H]3C[C@H](C)C4=CC(=O)CC[C@]4(C)[C@H]3CC[C@@]21C	none
Cc1nc(N2CCN(C)CC2)c2sc(=S)n(-c3ccccc3)c2n1	none
Cc1ccccc1C1=C/C(=C(\SS/C(C(=O)c2ccc(OCC(=O)O)c(Cl)c2Cl)=C2\C=C(c3ccccc3C)SS2)C(=O)c2ccc(OCC(=O)O)c(Cl)c2Cl)SS1	TrxR1 inh inconclusive, A549 tox inconclusive, mIDH1 inhibitor 12µM, Nrf2 inh inconclusive (no result: Mito fusion act) | IDH1 autofl inactive | IDH1 WT inactive | mIDH1 confirm 40µM
COCC(C)n1c(C)cc(C(=O)COc2ccc(N(C)S(=O)(=O)c3ccc(NC(C)=O)cc3)cc2)c1C (stereo unspecified)	none
COc1ccc(-c2n[nH]c3c2C(c2ccc(OC)c(OC)c2)N(c2ccccc2)C3=O)cc1 (stereo unspecified)	mIDH1 inhibitor inconclusive | IDH1 autofl inactive | IDH1 WT inactive | mIDH1 confirm 20µM
COc1ccccc1NC(=O)C(OC(=O)CNC(=O)c1ccccc1)c1ccccc1 (stereo unspecified)	none (no result: TrxR1 inh, mIDH1 inhibitor, Mito fusion act, TrxR1 substrate)
Cc1cccc(N(C(=O)c2snc(C(N)=O)c2N)C(C(=O)NCc2ccccc2)c2ccncc2)c1 (stereo unspecified)	mIDH1 inhibitor inconclusive, Nrf2 inh 23µM | IDH1 autofl inactive | IDH1 WT inactive | mIDH1 confirm 35µM
C=C1CC2C(CCC3(C)C2CCC3(O)C(C)=O)C2(C)CCC(=O)C=C12 (stereo unspecified)	mIDH1 inhibitor 22µM, Nrf2 inh inconclusive | IDH1 autofl inactive | IDH1 WT 35µM | mIDH1 confirm 11µM
CCN(C(=O)CN1C(=O)c2ccccc2Sc2ccc(C(=O)OC)cc21)c1cccc(C)c1	none (no result: mIDH1 inhibitor, Nrf2 inh, Mito fusion act)
Cn1c(=O)c2[nH]c(Cc3cccc(O)c3)nc2n(C)c1=O	none (no result: Mito fusion act)
COc1cc(C2c3c(-c4ccc(C)cc4)n[nH]c3C(=O)N2c2ccc(F)cc2)ccc1O (stereo unspecified)	mIDH1 inhibitor inconclusive (no result: Mito fusion act) | IDH1 autofl inactive | IDH1 WT inactive | mIDH1 confirm 25µM
Cc1cc(C)n(CC(=O)NC2C(=O)N3C(C(=O)O)=C(CSc4nnc(C)s4)CSC23)n1 (stereo unspecified)	none
CCc1ccc(CNC(=O)c2ccc(-c3nc(CSc4ccc(C)cc4)c(C)o3)cc2)cc1	TrxR1 inh inconclusive, Nrf2 inh inconclusive (no result: Mito fusion act)
COc1cccc(C2c3c(-c4ccccc4)n[nH]c3C(=O)N2c2ccc(C(=O)O)cc2)c1 (stereo unspecified)	mIDH1 inhibitor inconclusive | IDH1 autofl inactive | IDH1 WT inconclusive | mIDH1 confirm 20µM
O=C(O)c1ccc(N2C(=O)c3[nH]nc(-c4ccccc4)c3C2c2cccc(F)c2)cc1 (stereo unspecified)	mIDH1 inhibitor inconclusive (no result: Mito fusion act) | IDH1 autofl inactive | IDH1 WT inactive | mIDH1 confirm 32µM
Cc1ccc(NC(=O)C(=O)NCCCN2CCOCC2)cc1C	none (no result: Mito fusion act)
COCC(=O)Nc1nc2n(n1)C(c1ccccc1Cl)CC(c1ccc(OC)cc1)N2 (stereo unspecified)	TrxR1 inh inconclusive (no result: Nrf2 inh)
COc1ccccc1N(C(=O)c1snc(C(N)=O)c1N)C(C(=O)NC1CCCCC1)c1cccc(OC)c1OC (stereo unspecified)	mIDH1 inhibitor inconclusive, Nrf2 inh inconclusive | IDH1 autofl inactive | IDH1 WT inactive | mIDH1 confirm inconclusive
CCOc1cc2nc(-c3ccc(OC)c(OC)c3)nc(N3CCOCC3)c2cc1OC	mIDH1 inhibitor inconclusive, Mito fusion act inconclusive | IDH1 autofl inactive | IDH1 WT inactive | mIDH1 confirm 16µM
Cc1ccc(-c2n[nH]c3c2C(c2ccccc2Cl)N(c2ccc(C(=O)O)cc2)C3=O)cc1 (stereo unspecified)	mIDH1 inhibitor 11µM (no result: Mito fusion act) | IDH1 autofl inactive | IDH1 WT 35µM | mIDH1 confirm 7.1µM
O=S(=O)(Nc1ccc(F)c(Cl)c1)c1ccc(Br)s1	Nrf2 inh inconclusive (no result: Mito fusion act)
COc1cccc(N=NC2C(=O)N(C(N)=S)N=C2C)c1 (stereo unspecified)	mIDH1 inhibitor inconclusive, Nrf2 inh inconclusive (no result: Mito fusion act) | IDH1 autofl inactive | IDH1 WT inactive | mIDH1 confirm inactive
COc1ccc(C2c3c(-c4ccccc4)n[nH]c3C(=O)N2c2ccc(C(=O)O)cc2)cc1 (stereo unspecified)	mIDH1 inhibitor 52µM | IDH1 autofl inactive | IDH1 WT inconclusive | mIDH1 confirm 45µM
